Experimental data reported in PubChem BioAssay (Tox21).
Records with an inconclusive call do not appear. Active and inactive are the calls of the source. Unless noted, calls come from the whole dose curve; as a rule, active = well fitted curve in the direction sought with a large enough effect in the repeat runs; inconclusive = weak or mixed curves; inactive = no such curve, though single readings can be large; an effect the other way counts as inactive or inconclusive.

Assays:
[1] = molecular target: Thyrotropin receptor (Homo sapiens) (UniProt P16473); experiment: qHTS assay to identify small molecule antagonists of the thyroid stimulating hormone receptor (TSHR) signaling pathway (AID 1259385; calls by dose curve; note: nearly all actives have a fitted effect of over 20% in size)
In short: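 TSHR-HEK293 cells were plated and held 18 h at 37C/5% CO2, then given compound plus Ro20-1724 and stimulated with TSH at 1.5 ng/mL final. After 30 min at room temperature, cAMP was detected with cAMP-d2/anti-cAMP-cryptate (1 h) by fluorescence.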

[2] = qHTS assay to identify small molecule agonists of the estrogen receptor alpha (ER-alpha) signaling pathway in the presence of an antagonist - cell viability counter screen (AID 1259386);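 note: series mostly up to about 92 µM; cells exposed to compounds for 22 h at 37 °C before the viability read; nearly all actives have a fitted effect of over 30% in size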
In short: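 Viability counter screen using VM7Luc4E2 (full-length ER-alpha, four ERE-luciferase). The cells were treated with compounds alongside ICI-182,780 10.0nM for 22hr, and live-cell protease fluorescence was quantified with CellTiter-Fluor.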

[3] = molecular target: Progesterone receptor (Homo sapiens) (UniProt P06401); experiment: qHTS assay to identify small molecule agonists of the progesterone receptor (PR) signaling pathway (AID 1346784; calls by dose curve; note: nearly all actives have a fitted effect of over 30% in size)
In short: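 Cells (PR-UAS-bla HEK 293T, GripTite) were plated in assay medium containing 2% charcoal-stripped FBS and incubated 6 hr. Test compounds in DMSO were added for 16 hr at 37C. FRET substrate was then loaded for 2 hr at room temperature before fluorescence reading.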

[4] = qHTS assay to identify small molecule agonists of the progesterone receptor (PR) signaling pathway - cell viability counter screen (AID 1346799; calls by dose curve; note: nearly all actives have a fitted effect of over 45% in size; note: potency is the fitted concentration of half-maximal effect)
In short: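 Cells (PR-UAS-bla HEK293T) are plated at 3,000/well in 2% charcoal-stripped FBS medium, rested 6 hr, dosed and incubated 16 hr at 37C. CellTiter-Glo is then added and luminescence measured after 30 min at room temperature.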

[5] = qHTS assay to identify small molecule antagonists of the TGF-beta/Smad signaling pathway - cell viability counter screen (AID 1346824); note: nearly all actives have a fitted effect of over 50% in size
In short: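 SBE-bla HEK 293T cells were plated overnight at 37 C, then given compounds in DMSO plus TGF-beta1 (added as 0.25 ng/mL solution) for 5 hr. After the bla read, CellTiter-Glo was added to the same wells and luminescence read after 30 min at room temperature.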

[6] = qHTS assay to identify small molecule agonists of the TGF-beta/Smad signaling pathway - cell viability counter screen (AID 1346829); note: top concentration of the series differs between compounds; nearly all actives have a fitted effect of over 45% in size
In short: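 Luminescence from CellTiter-Glo, read after a 30 min room-temperature incubation, gives cell viability of SBE-bla HEK 293T cells treated 5 hr with compounds at 37 C.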

[7] = Human pregnane X receptor (PXR) small molecule agonists, qHTS cell viability counter screen (AID 1346977); note: nearly all actives have a fitted effect of over 50% in size
In short: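 Cytotoxicity counter screen run in the same wells as the PXR luciferase assay, using PXR-Luc HepG2 cells in charcoal-stripped serum medium. Viability: CellTiter-Fluor fluorescence after 24hr compound treatment.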

[8] = Caspase-3/7 induction in HepG2 cells by small molecules, qHTS assay (AID 1346978); note: nearly all actives have a fitted effect of over 15% in size
In short: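 Wild-type HepG2 cells (2,000/well) were settled 5 h at 37 C, 5% CO2, then exposed to compounds in DMSO for 17 h. Caspase-3/7 activity was read by luminescence 30 min after adding Caspase-Glo 3/7 reagent at room temperature.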

[9] = Caspase-3/7 induction in CHO-K1 cells by small molecules, qHTS cell viability counter screen (AID 1346979); note: nearly all actives have a fitted effect of over 35% in size
In short: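 Cytotoxicity counter screen run in parallel with the caspase-3/7 assay: CHO-K1 cells, 16hr compound treatment at 37C, then CellTiter-Fluor for 1hr before fluorescence reading.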

[10] = Caspase-3/7 induction in CHO-K1 cells by small molecules, qHTS assay (AID 1346980); note: nearly all actives have a fitted effect of over 15% in size
In short: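 Wild-type cells were seeded at 1,500 per well and settled 5 hr at 37 C, 5% CO2, then exposed to DMSO-dissolved compounds for 17 hr. Caspase-Glo 3/7 reagent was added, and luminescence was read after 30min at room temperature.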

[11] = Caspase-3/7 induction in HepG2 cells by small molecules, qHTS cell viability counter screen (AID 1346981); note: series mostly up to about 92 µM; nearly all actives have a fitted effect of over 30% in size
In short: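 Viability determined by CellTiter-Fluor fluorescence in HepG2 wells also used for the luminescent Caspase-Glo 3/7 read. Compounds were present for 16 hr at 37 C, 5% CO2 before reagent addition.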

[12] = molecular target: Nuclear receptor subfamily 1 group I member 2 (Homo sapiens) (UniProt O75469); experiment: Human pregnane X receptor (PXR) small molecule agonists, qHTS assay (AID 1346982); note: nearly all actives have a fitted effect of over 35% in size; note: potency is the fitted concentration of half-maximal effect
In short: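 Compound-induced hPXR transactivation of a CYP3A4 luciferase reporter was scored in HepG2 PXR-Luc cells over 24 hr at 37 C, 5% CO2, by luminescence.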

[13] = molecular target: Progesterone receptor (Homo sapiens) (UniProt P06401); experiment: qHTS assay to identify small molecule antagonists of the progesterone receptor (PR) signaling pathway (AID 1346795; active = well fitted inhibition curve with a large enough effect in the signal ratio in the repeat runs, not every such curve was filed as active; the % refers to the signal ratio; note: potency is the fitted concentration of half-maximal effect)
In short: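 Antagonist mode: compounds tested against 1 nM (final) promegestone stimulation in HEK293T cells expressing PR-UAS-bla reporter, 16 hr at 37C, 5% CO2; beta-lactamase activity detected via B/G FRET substrate after 2 hr at room temperature.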

[14] = qHTS assay to identify small molecule antagonists of the progesterone receptor (PR) signaling pathway - cell viability counter screen (AID 1346798); note: nearly all actives have a fitted effect of over 50% in size; note: potency is the fitted concentration of half-maximal effect; for activity change, negative = cytotoxicity: series mostly up to about 92 µM
In short: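 Counter screen for cytotoxicity: viability of PR-UAS-bla HEK293T cells was measured with CellTiter-Glo luminescence following 16 hr compound exposure in the presence of R5020.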

[15] = qHTS assay to identify small molecule agonists of the TGF-beta/Smad signaling pathway (AID 1346859; active = well fitted activation curve with a large enough effect in the signal ratio in the repeat runs, not every such curve was filed as active; the % refers to the signal ratio; note: series mostly up to about 77 µM)
In short: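 Reporter line: HEK 293T with stably integrated SBE-controlled beta-lactamase. Compound exposure lasts 5 hr at 37 C and 5% CO2; substrate loading follows for 2 hr at room temperature, with emission read at 460 and 530 nm.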

[16] = molecular target: Thyrotropin-releasing hormone receptor (Homo sapiens) (UniProt P34981); experiment: qHTS assay to identify small molecule antagonists of the thyrotropin-releasing hormone receptor (TRHR) signaling pathway (AID 1346877; active = well fitted inhibition curve with a large enough effect in the repeat runs, not every such curve was filed as active; note: series mostly up to about 51 µM)
In short: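 Following an 18 h incubation at 37 °C and a 2 h calcium dye load, TRHR-HEK293 cells were exposed to compound (5 min, room temperature) and challenged with TRH, 1 nM final.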

[17] = molecular target: Thyrotropin-releasing hormone receptor (Homo sapiens) (UniProt P34981); experiment: qHTS assay to identify small molecule agonists of the thyrotropin-releasing hormone receptor (TRHR) signaling pathway (AID 1346891; calls by dose curve;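 note: HEK293 cells expressing TRHR with calcium dye readout; series mostly up to about 58 µM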)
In short: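 Cells: TRHR-Hek293, seeded and incubated 18 h. Dye loading: 2 h at 37 °C. Compound added from DMSO stock by pin tool. Read-out: kinetic calcium fluorescence over 3 min.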

[18] = molecular target: Nuclear receptor subfamily 1 group I member 2 (Rattus norvegicus) (UniProt Q9R1A7); experiment: Rat pregnane X receptor (rPXR) activation by small molecules, qHTS assay (AID 1346983); details: rPXR luciferase reporter cells, One-Glo luminescence, 24 h; max activation: stronger effect = higher value; note: nearly all actives have a fitted effect of over 20% in size
In short: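 Cell-based rPXR luciferase reporter assay, 2,000 cells per well, rested 5hr at 37 C before compound addition in DMSO, then 24 hr at 37 C. One-Glo reagent was added and luminescence read after 30 min at room temperature.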

[19] = molecular target: Nuclear receptor subfamily 1 group I member 2 (Homo sapiens) (UniProt O75469); experiment: CYP3A4 induction through human pregnane X receptor (PXR) by small molecules, qHTS assay (AID 1346984); note: nearly all actives have a fitted effect of over 40% in size
In short: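 Readings come from a luciferase reporter: DPX-2 cells, which are HepG2 cotransfected with PXR and a CYP3A4-promoter construct, were exposed to test compounds for 24 h at 37C before One-Glo detection.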

[20] = molecular target: Nuclear receptor subfamily 1 group I member 2 (Homo sapiens) (UniProt O75469); experiment: Human pregnane X receptor (PXR) activation by small molecules, qHTS assay (AID 1346985); note: nearly all actives have a fitted effect of over 40% in size
In short: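 DPX-2 cells (HepG2 co-transfected with a PXR response element and a CYP3A4-promoter luciferase construct) were seeded at 2,000 per well, rested 5 hr at 37C, then exposed to DMSO-dissolved compounds for 24 hr. Activation was read as luciferase luminescence.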
% is set by controls: 0 for no effect and ±100 for the full control effect.

Sequence of Thyrotropin-releasing hormone receptor (Homo sapiens) (P34981 whole entry, looked up): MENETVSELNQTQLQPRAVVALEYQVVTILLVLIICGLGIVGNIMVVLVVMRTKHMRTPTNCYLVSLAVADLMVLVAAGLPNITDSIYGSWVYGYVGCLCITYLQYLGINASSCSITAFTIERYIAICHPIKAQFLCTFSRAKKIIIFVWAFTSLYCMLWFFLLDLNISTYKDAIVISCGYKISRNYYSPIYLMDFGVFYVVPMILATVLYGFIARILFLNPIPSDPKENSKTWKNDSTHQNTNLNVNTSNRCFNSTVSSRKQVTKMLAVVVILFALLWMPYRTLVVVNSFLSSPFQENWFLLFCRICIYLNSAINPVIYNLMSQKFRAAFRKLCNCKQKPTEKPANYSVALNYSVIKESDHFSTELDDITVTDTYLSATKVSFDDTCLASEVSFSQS
Sequence of Nuclear receptor subfamily 1 group I member 2 (Homo sapiens) (O75469 whole entry, looked up): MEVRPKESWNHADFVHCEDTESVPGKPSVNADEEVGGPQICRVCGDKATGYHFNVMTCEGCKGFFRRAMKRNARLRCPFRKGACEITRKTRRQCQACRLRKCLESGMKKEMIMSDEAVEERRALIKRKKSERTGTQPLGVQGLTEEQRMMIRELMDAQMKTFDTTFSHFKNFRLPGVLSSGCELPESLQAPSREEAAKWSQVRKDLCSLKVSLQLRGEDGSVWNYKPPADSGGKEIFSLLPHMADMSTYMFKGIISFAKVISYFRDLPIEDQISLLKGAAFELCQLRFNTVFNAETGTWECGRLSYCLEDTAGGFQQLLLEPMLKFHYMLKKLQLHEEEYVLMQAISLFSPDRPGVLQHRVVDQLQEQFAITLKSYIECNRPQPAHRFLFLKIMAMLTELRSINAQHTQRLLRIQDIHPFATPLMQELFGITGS
Sequence of Thyrotropin receptor (Homo sapiens) (P16473 whole entry, looked up): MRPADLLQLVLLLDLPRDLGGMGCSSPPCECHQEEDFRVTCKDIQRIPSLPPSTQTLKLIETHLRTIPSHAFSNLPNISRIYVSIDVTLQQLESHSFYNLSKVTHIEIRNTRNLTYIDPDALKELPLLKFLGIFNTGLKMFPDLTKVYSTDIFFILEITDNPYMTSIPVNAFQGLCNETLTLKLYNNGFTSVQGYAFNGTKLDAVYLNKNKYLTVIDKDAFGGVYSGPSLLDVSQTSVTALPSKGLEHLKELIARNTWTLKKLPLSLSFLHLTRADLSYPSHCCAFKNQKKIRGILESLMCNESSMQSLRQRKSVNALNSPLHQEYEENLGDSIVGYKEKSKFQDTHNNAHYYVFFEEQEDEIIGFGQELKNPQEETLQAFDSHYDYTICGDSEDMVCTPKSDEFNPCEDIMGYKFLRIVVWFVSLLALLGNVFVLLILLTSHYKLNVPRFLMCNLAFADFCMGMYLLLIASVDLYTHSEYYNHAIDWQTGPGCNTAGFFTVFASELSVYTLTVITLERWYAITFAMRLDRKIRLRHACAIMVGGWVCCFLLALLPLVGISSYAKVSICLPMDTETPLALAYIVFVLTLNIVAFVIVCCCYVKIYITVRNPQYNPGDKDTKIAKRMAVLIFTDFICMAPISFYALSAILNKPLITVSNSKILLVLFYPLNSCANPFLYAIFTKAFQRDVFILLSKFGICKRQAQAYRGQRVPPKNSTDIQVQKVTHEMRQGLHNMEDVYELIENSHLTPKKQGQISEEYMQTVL
Sequence of Progesterone receptor (Homo sapiens) (P06401 whole entry, looked up): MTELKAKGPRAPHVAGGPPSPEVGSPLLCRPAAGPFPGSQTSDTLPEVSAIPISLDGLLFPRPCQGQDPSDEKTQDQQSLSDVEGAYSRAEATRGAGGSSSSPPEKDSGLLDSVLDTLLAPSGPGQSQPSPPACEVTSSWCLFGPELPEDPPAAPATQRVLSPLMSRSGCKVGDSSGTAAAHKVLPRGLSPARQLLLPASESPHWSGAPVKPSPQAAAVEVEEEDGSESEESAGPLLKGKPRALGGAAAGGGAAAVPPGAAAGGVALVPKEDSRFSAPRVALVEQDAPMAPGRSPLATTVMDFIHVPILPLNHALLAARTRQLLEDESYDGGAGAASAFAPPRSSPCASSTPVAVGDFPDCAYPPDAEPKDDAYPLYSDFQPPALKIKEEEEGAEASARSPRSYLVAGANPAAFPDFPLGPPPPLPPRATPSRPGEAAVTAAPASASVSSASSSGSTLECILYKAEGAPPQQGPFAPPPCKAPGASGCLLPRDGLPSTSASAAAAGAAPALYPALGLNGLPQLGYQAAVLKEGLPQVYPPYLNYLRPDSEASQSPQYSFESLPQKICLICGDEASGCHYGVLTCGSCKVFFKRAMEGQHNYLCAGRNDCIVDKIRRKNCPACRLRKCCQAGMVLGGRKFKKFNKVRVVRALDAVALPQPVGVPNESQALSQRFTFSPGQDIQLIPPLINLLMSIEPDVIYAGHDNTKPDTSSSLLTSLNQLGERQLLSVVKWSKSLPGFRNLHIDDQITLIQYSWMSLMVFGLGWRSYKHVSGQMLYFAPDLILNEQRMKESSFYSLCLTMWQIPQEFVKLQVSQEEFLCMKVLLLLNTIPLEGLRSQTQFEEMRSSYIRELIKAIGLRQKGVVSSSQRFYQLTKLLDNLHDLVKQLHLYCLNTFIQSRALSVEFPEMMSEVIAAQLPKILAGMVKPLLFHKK
Sequence of Nuclear receptor subfamily 1 group I member 2 (Rattus norvegicus) (Q9R1A7 whole entry, looked up): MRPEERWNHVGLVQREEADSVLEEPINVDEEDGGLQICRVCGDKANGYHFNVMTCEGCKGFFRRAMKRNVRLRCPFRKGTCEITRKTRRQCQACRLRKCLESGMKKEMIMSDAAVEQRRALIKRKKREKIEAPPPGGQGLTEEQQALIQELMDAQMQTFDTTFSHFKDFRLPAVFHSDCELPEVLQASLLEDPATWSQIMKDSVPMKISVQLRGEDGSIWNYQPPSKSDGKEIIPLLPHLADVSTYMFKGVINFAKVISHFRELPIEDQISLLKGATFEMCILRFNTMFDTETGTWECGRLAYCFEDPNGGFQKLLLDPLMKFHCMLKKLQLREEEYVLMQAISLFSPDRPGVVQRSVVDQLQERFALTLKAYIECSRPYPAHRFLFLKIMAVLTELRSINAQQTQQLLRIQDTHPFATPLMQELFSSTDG

Cc1cc2nc(N)sc2cc1C
active: Potency [12] 27.6 µM
inactive: Potency [1] | Potency [2] | Potency [3] | Potency [4] | outcome [5] | outcome [6] | Potency [7] | Potency [8] | Potency [9] | outcome [10] | Potency [11]

CN(C)CC[C@@H](c1ccc(Cl)cc1)c1ccccn1
inactive: Potency [1] | Potency [2] | Potency [13] | Potency [14] | Potency [4] | outcome [5] | outcome [6] | outcome [15] | outcome [16] | Potency [17] | Potency [8] | Potency [9] | outcome [10] | Potency [11]

NC(=O)NS(=O)(=O)c1ccc(Cl)cc1
inactive: Potency [1] | Potency [2] | Potency [13] | Potency [14] | outcome [5] | outcome [6] | outcome [15] | outcome [16] | Potency [17] | Potency [8] | outcome [10] | Potency [11] | Potency [12]

CCCCCOc1ccc(C2SC(=O)NC2=O)cc1OCC (stereo not given)
inactive: Potency [1] | Potency [2] | Potency [13] | Potency [4] | outcome [5] | outcome [6] | outcome [16] | Potency [17] | Potency [7] | Potency [8] | Potency [9] | outcome [10]
active: Potency [12] 29.8 µM

CCOC(=O)C1CC(=O)C(=C(O)C2CC2)C(=O)C1 (stereo not given)
inactive: Potency [1] | Potency [2] | Potency [13] | Potency [14] | Potency [4] | outcome [5] | outcome [6] | outcome [16] | Potency [17] | Potency [7] | Potency [9] | outcome [10] | Potency [12]

CCCOc1ccc2c(c1)CC[C@@H]1[C@@H]2CC[C@]2(C)C(OC)CC[C@@H]12 (stereo not given in full)
active: Potency [13] 15 µM
inactive: Potency [1] | Potency [2] | Potency [14] | outcome [5] | outcome [6] | outcome [15] | Potency [17] | Potency [7] | Potency [8] | outcome [10] | Potency [11] | Potency [12]

N#Cc1ccc(C(c2ccc(C#N)cc2)n2cncn2)cc1
inactive: Potency [1] | Potency [2] | Potency [13] | Potency [14] | outcome [5] | outcome [6] | outcome [15] | outcome [16] | Potency [17] | Potency [7] | Potency [8] | Potency [9] | outcome [10] | Potency [11] | Potency [12] | max activation [18] 0.445% | Potency [19] | Potency [20]

CCCCN1C[C@H](O)[C@@H](O)[C@H](O)[C@H]1CO
inactive: Potency [1] | Potency [2] | Potency [13] | Potency [14] | Potency [4] | outcome [5] | outcome [6] | outcome [16] | Potency [17] | Potency [9] | outcome [10] | Potency [11] | Potency [12] | max activation [18] -1.78% | Potency [19] | Potency [20]

ICCc1ccccc1
active: Potency [13] 59.9 µM | Potency [14] 59.9 µM | Potency [4] 59.9 µM | Potency [12] 59.9 µM
inactive: Potency [1] | Potency [2] | outcome [5] | outcome [6] | outcome [16] | Potency [17] | Potency [7] | Potency [8] | Potency [9] | outcome [10] | Potency [11]

FC(F)(F)c1ccccc1
inactive: Potency [1] | Potency [2] | Potency [13] | Potency [4] | outcome [5] | outcome [6] | outcome [15] | Potency [17] | Potency [7] | Potency [8] | Potency [9] | outcome [10] | Potency [11] | Potency [12]

O=C(Cl)c1cccc([N+](=O)[O-])c1
inactive: Potency [1] | Potency [2] | Potency [13] | Potency [14] | Potency [4] | outcome [5] | outcome [6] | outcome [15] | Potency [7] | outcome [10] | Potency [11] | Potency [12]

CC(CNC1CCCCC1)OC(=O)c1ccccc1 (stereo not given)
inactive: Potency [1] | Potency [2] | Potency [13] | Potency [14] | Potency [4] | outcome [5] | outcome [6] | outcome [15] | outcome [16] | Potency [17] | Potency [7] | Potency [8] | Potency [9] | outcome [10] | Potency [11]

NNS(=O)(=O)c1ccc(Oc2ccc(S(=O)(=O)NN)cc2)cc1
inactive: Potency [1] | Potency [2] | Potency [13] | Potency [14] | outcome [5] | outcome [6] | outcome [15] | outcome [16] | Potency [17] | Potency [7] | Potency [8] | Potency [9] | outcome [10] | Potency [11]

Nc1cccc(S(=O)(=O)O)c1
inactive: Potency [1] | Potency [2] | Potency [3] | outcome [5] | outcome [6] | outcome [15] | Potency [7] | Potency [8] | Potency [9] | outcome [10] | Potency [11] | Potency [12]

COC(=O)c1ccc2cc(C(=O)OC)ccc2c1
inactive: activity change, negative = inhibition [1] -1.02% [at 19 µM] | activity change, negative = cytotoxicity [2] -3.99% [at 19 µM] | activity change, negative = inhibition [13] -25.1% [at 18.9 µM] | Potency [14] | activity change, negative = cytotoxicity [4] -2.9% [at 19 µM] | viability change, negative = cytotoxic [5] 0.743% [at 15.8 µM] | activity change, negative = cytotoxicity [6] 8.9% [at 15.8 µM] | activation [15] 0.192% [at 15.8 µM] | activity change, negative = cytotoxicity [7] 6.1% [at 19 µM] | caspase activation [8] -5.84% [at 19 µM] | activity change, negative = cytotoxicity [9] 6.59% [at 19 µM] | caspase-3/7 activation [10] -2.42% [at 19 µM] | activity change, negative = cytotoxicity [11] -0.603% [at 19 µM] | activation [12] 19.9% [at 19 µM]

CN(CC1(C)CCCO1)S(=O)(=O)c1ccc(Cl)c(S(N)(=O)=O)c1 (stereo not given)
active: Potency [12] 10.6 µM
inactive: Potency [1] | Potency [2] | Potency [13] | Potency [14] | Potency [4] | outcome [5] | outcome [6] | outcome [15] | Potency [17] | Potency [8] | Potency [9] | outcome [10] | Potency [11]

CCCCC(=O)O[C@]1(C(=O)CO)[C@H](C)C[C@H]2[C@@H]3CCC4=CC(=O)C=C[C@]4(C)[C@@]3(F)[C@@H](O)C[C@@]21C
inactive: Potency [1] | Potency [2] | Potency [13] | Potency [14] | outcome [5] | outcome [6] | outcome [15] | Potency [7] | Potency [8] | Potency [9] | outcome [10] | Potency [12] | Potency [19]
